This is an account of results in PubChem BioAssay (Tox21).

Results filed as inconclusive are left out. Where a call stands in place of a potency, no number is given. The source made the active and inactive calls. Unless noted, calls come from the whole dose curve.
Note: nearly all actives have a fitted effect of over 30% in size.
Potency is the fitted concentration of half-maximal effect.

Progesterone receptor (Homo sapiens), sequence (P06401 whole entry, looked up): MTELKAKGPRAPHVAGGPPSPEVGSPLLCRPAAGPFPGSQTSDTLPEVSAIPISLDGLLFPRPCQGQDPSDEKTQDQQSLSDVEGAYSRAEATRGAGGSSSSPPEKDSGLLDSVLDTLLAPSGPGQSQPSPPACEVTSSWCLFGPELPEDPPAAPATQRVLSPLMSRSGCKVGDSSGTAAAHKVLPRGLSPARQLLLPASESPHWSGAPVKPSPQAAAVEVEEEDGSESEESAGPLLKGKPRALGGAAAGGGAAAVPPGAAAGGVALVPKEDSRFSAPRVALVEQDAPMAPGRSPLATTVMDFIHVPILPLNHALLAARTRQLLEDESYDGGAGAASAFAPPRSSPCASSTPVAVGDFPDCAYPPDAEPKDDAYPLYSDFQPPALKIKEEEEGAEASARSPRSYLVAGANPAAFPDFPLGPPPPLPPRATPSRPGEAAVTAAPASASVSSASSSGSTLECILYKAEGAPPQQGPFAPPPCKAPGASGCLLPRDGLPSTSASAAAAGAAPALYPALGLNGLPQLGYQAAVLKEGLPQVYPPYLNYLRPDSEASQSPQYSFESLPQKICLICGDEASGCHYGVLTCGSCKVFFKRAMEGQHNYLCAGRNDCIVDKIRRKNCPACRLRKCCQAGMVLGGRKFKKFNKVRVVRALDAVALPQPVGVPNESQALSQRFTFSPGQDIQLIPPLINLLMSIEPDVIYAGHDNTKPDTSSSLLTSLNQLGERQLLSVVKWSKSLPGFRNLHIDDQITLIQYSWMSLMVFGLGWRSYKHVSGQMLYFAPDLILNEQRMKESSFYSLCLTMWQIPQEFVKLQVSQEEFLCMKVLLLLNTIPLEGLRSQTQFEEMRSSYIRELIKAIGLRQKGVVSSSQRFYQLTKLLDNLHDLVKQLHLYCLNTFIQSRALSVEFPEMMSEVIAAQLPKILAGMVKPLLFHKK

Test system in one test: not listed separately
The experiment in a line: qHTS assay to identify small molecule agonists of the estrogen receptor alpha (ER-alpha) signaling pathway in the presence of an antagonist - cell viability counter screen (AID 1259386; active = well fitted cell-killing curve with a large enough effect in the repeat runs;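 note: cells exposed to compounds for 22 h at 37 °C before the viability read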). As to conditions: VM7Luc4E2 viability, CellTiter-Fluor fluorescence, 22 h; series mostly up to 92.4 µM. In a few lines:
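Using estrogen-depleted VM7Luc4E2 cells, the 15-concentration compound series was applied together with 10.0nM ICI-182,780 and incubated 22hr at 37C/5% CO2. Cell viability was then scored by CellTiter-Fluor.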
As to `CCC(Cl)C(Cl)C(Cl)CC(Cl)C(Cl)C(C)Cl` (configuration not stated), the Potency entry was “inactive”.
Consider `COC(=O)C1=C(C)NC(C)=C(C(=O)OCCc2ccc(N3CCN(C(c4ccccc4)c4ccccc4)CC3)cc2)C1c1cccc([N+](=O)[O-])c1` (configuration not stated), for which the Potency entry was “inactive”.
With `CCCCCCCCCCCCCCCC(=O)OC[C@H](O)[C@H]1OC(=O)C(O)=C1O`, the Potency entry is “inactive”.
On the same count and under the same terms, then `N#CSc1ccc(N)c([N+](=O)[O-])c1`, with 48.9 µM (active); and `COc1cc(-c2ccc(N=C=O)c(OC)c2)ccc1N=C=O`, with “inactive”; and `CNC(=O)c1ccccc1`, with “inactive”.
As for `CC(C)(C)NC(=O)[C@@H]1C[C@@H]2CCCC[C@@H]2CN1C[C@@H](O)[C@H](Cc1ccccc1)NC(=O)[C@H](CC(N)=O)NC(=O)c1ccc2ccccc2n1`, the Potency is 49.2 µM (active).
Still for that read-out and setting: in the case of `O=C(O)c1c(Cl)cccc1Cl` it was “inactive”; in that of `NNC(=O)c1cccc(C(=O)NN)c1`, “inactive”; in that of `CCCCCCCCCCCCCCCS(=O)(=O)Oc1ccccc1`, “inactive”.
Still for that read-out and setting: then `C1CCCC1`, with “inactive”; and `NNc1nc(-c2ccc(N)cc2)cs1`, with 30.6 µM (active); and `O=c1cccccc1O`, with “inactive”.
Consider `Nc1c(Cl)cc(Cl)cc1Cl`, for which the Potency entry is “inactive”.
Same read-out and setting: then `Cc1cccc(S(=O)(=O)O)c1C`, with “inactive”.
Regarding `CCCCCCCC(=O)[O-].CCCCCCCC(=O)[O-].[Zn+2]`, the Potency result was “inactive”.
Turning to `COc1cc(-c2nc(NC(=O)c3cc4cc(C)cc(C)c4n3CC(=O)O)sc2CCC2CCCCC2)c(OC)cc1Cl`, the Potency result was “inactive”.
For the molecule `Cc1ccc(O)c2ncccc12`, the Potency result is “inactive”.
Consider `CCCCCOc1ccccc1/C(=C\SC)n1ccnc1`, for which the Potency result was “inactive”.
Same read-out and setting: in the case of `C/C=C(\C)C(=O)OCc1ccccc1` it was “inactive”; in that of `CSc1cnc(C)cn1`, “inactive”.
In the case of `O=C(O)c1ccc(Cl)c(Cl)c1`, the Potency result was “inactive”.
`CN(C)CCCOC1(Cc2ccccc2)CCCCCC1`: the Potency result was “inactive”.
As for `CCOC(=O)O[C@]1(C(=O)OCCl)CC[C@H]2[C@@H]3CCC4=CC(=O)C=C[C@]4(C)[C@H]3[C@@H](O)C[C@@]21C`, the Potency entry is “inactive”.
With `CN(C)[C@@H]1C(=O)C(C(N)=O)=C(O)[C@@]2(O)C(=O)C3=C(O)c4c(O)ccc(Cl)c4[C@@H](O)[C@H]3C[C@@H]12`, the Potency entry is “inactive”.
As to `O=CC=C(c1ccccc1)c1ccccc1`, the Potency result is “inactive”.
Consider `CC(=O)SC[C@@H](Cc1ccccc1)C(=O)NCC(=O)OCc1ccccc1`, for which the Potency result was “inactive”.
Take `CCCCN(CCCC)C(=O)N(CCCC)CCCC`: the Potency result is “inactive”.
For `Cc1cc(O)c(Cl)c(C)c1Cl`, the Potency result is “inactive”.
On the same count and under the same terms, then `O=C(c1ccc(O)cc1O)c1ccc(O)cc1O`, with “inactive”.
As to `Oc1ccc2c(c1)-c1ccccc1C2`, the Potency result was “inactive”.
In the case of `O=C1CCCCCN1SSN1CCCCCC1=O`, the Potency result was “inactive”.
Regarding `CC(C)=CCOc1ccc(/C=C/C(=O)c2ccc(OCC=C(C)C)cc2OCC(=O)O)cc1`, the Potency entry was “inactive”.
Take `CCC(C)(C)C1CCCCC1OC(C)=O` (configuration not stated): the Potency result was “inactive”.
Take `CC(C)(C)C(=O)OCOC(=O)[C@@H]1N2C(=O)[C@@H](NC(=O)[C@H](N)c3ccccc3)[C@H]2SC1(C)C`: the Potency result is “inactive”.
The same measure, in the same setting: in the case of `c1ccc(CSCc2ccccc2)cc1` it was “inactive”.

Another test addresses Progesterone receptor (Homo sapiens) (UniProt P06401). As to the kind of experiment: qHTS assay to identify small molecule agonists of the progesterone receptor (PR) signaling pathway (AID 1346784). The following applies: PR-UAS-bla HEK293T, beta-lactamase FRET ratio, 16 h; series mostly up to 92.4 µM. In a few lines:
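Agonist qHTS: compounds pinned onto 3,000 PR-UAS-bla HEK 293T cells per well in charcoal-stripped serum medium, 16hr at 37C, then beta-lactamase activity measured by LiveBLAzer FRET fluorescence after 2 hours at room temperature.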
In the case of `CCC(Cl)C(Cl)C(Cl)CC(Cl)C(Cl)C(C)Cl` (configuration not stated), the Potency result was “inactive”.
Regarding `COC(=O)C1=C(C)NC(C)=C(C(=O)OCCc2ccc(N3CCN(C(c4ccccc4)c4ccccc4)CC3)cc2)C1c1cccc([N+](=O)[O-])c1` (configuration not stated), the Potency result is “inactive”.
With `CCCCCCCCCCCCCCCC(=O)OC[C@H](O)[C@H]1OC(=O)C(O)=C1O`, the Potency result was “inactive”.
For the molecule `N#CSc1ccc(N)c([N+](=O)[O-])c1`, the Potency entry was “inactive”.
For the molecule `COc1cc(-c2ccc(N=C=O)c(OC)c2)ccc1N=C=O`, the Potency result was “inactive”.
Take `CNC(=O)c1ccccc1`: the Potency entry was “inactive”.
On to `CC(C)(C)NC(=O)[C@@H]1C[C@@H]2CCCC[C@@H]2CN1C[C@@H](O)[C@H](Cc1ccccc1)NC(=O)[C@H](CC(N)=O)NC(=O)c1ccc2ccccc2n1`, for which the Potency result is “inactive”.
As for `O=C(O)c1c(Cl)cccc1Cl`, the Potency entry was “inactive”.
As for `NNC(=O)c1cccc(C(=O)NN)c1`, the Potency entry is “inactive”.
Turning to `CCCCCCCCCCCCCCCS(=O)(=O)Oc1ccccc1`, the Potency entry is “inactive”.
On the same count and under the same terms, then `C1CCCC1`, with “inactive”; and `NNc1nc(-c2ccc(N)cc2)cs1`, with “inactive”.
As to `O=c1cccccc1O`, the Potency result is “inactive”.
With `Nc1c(Cl)cc(Cl)cc1Cl`, the Potency entry is “inactive”.
With `Cc1cccc(S(=O)(=O)O)c1C`, the Potency result was “inactive”.
Turning to `CCCCCCCC(=O)[O-].CCCCCCCC(=O)[O-].[Zn+2]`, the Potency entry is “inactive”.
Take `COc1cc(-c2nc(NC(=O)c3cc4cc(C)cc(C)c4n3CC(=O)O)sc2CCC2CCCCC2)c(OC)cc1Cl`: the Potency entry was “inactive”.
Take `Cc1ccc(O)c2ncccc12`: the Potency entry was “inactive”.
For `CCCCCOc1ccccc1/C(=C\SC)n1ccnc1`, the Potency result is “inactive”.
`C/C=C(\C)C(=O)OCc1ccccc1`: the Potency result is “inactive”.
For the molecule `CSc1cnc(C)cn1`, the Potency result is “inactive”.
The same measure, in the same setting: then `O=C(O)c1ccc(Cl)c(Cl)c1`, with “inactive”; and `CN(C)CCCOC1(Cc2ccccc2)CCCCCC1`, with “inactive”.
The same measure, in the same setting: then `CCOC(=O)O[C@]1(C(=O)OCCl)CC[C@H]2[C@@H]3CCC4=CC(=O)C=C[C@]4(C)[C@H]3[C@@H](O)C[C@@]21C`, with 0.188 µM (active); and `CN(C)[C@@H]1C(=O)C(C(N)=O)=C(O)[C@@]2(O)C(=O)C3=C(O)c4c(O)ccc(Cl)c4[C@@H](O)[C@H]3C[C@@H]12`, with “inactive”; and `O=CC=C(c1ccccc1)c1ccccc1`, with “inactive”.
Still for that read-out and setting: in the case of `CC(=O)SC[C@@H](Cc1ccccc1)C(=O)NCC(=O)OCc1ccccc1` it was “inactive”; in that of `CCCCN(CCCC)C(=O)N(CCCC)CCCC`, “inactive”.
Regarding `Cc1cc(O)c(Cl)c(C)c1Cl`, the Potency result was “inactive”.
Same read-out and setting: then `O=C(c1ccc(O)cc1O)c1ccc(O)cc1O`, with “inactive”.
For `Oc1ccc2c(c1)-c1ccccc1C2`, the Potency result was “inactive”.
For `O=C1CCCCCN1SSN1CCCCCC1=O`, the Potency entry is “inactive”.
For the molecule `CC(C)=CCOc1ccc(/C=C/C(=O)c2ccc(OCC=C(C)C)cc2OCC(=O)O)cc1`, the Potency entry is “inactive”.
Turning to `CCC(C)(C)C1CCCCC1OC(C)=O` (configuration not stated), the Potency result is “inactive”.
As to `CC(C)(C)C(=O)OCOC(=O)[C@@H]1N2C(=O)[C@@H](NC(=O)[C@H](N)c3ccccc3)[C@H]2SC1(C)C`, the Potency result was “inactive”.
Still for that read-out and setting: in the case of `c1ccc(CSCc2ccccc2)cc1` it was “inactive”.
